Bioassay records: PubChem BioAssay, National Center for Advancing Translational Sciences (NCATS)
This is a sample that favours compounds with a hit; in the whole collection about 0.85% have one here.
Mm-Cpn inhibitor – M. maripaludis TRiC chaperonin inhibition; purified Mm-Cpn ATPase, ADP Transcreener TR-FRET; Potency, µM (highest dose often 76.9 µM), inactives show at the top dose activity, negative = inhibition, actives largely listed as inhibitors; actives 0.031% (n = 330,000); AID 504842; also: potency is read from the fitted curve at half-maximal effect; % is scaled to controls: 0 for no effect and ±100 for the full control effect; nearly all actives have a fitted effect of over 80% in size
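ATP (10 uM final) was added to archaeal chaperonin (25 nM final) after 10 min exposure to test compound at 37°C; after 30 min further incubation, ADP was detected by competitive TR-FRET.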
mIDH1 inhibitor – blocks human mutant IDH1 R132H enzyme | O75874 | IDH1-R132H enzyme, NADPH consumption, diaphorase/resazurin fluorescence | Potency, µM (doses to about 76.6 µM), for inactives: top-dose activity change, negative = inhibition, most hits filed as inhibitors | actives 0.093% (n = 390,000) | AID 602179; also: potency is read from the fitted curve at half-maximal effect; % is scaled to controls: 0 for no effect and ±100 for the full control effect; nearly all actives have a fitted effect of over 65% in size
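IDH1-R132H (0.5 ug/mL dispensed) in pH 7.5 Tris buffer was preincubated 30 min with compound, then given a substrate mix of 0.016 mM NADPH and 2 mM alpha-KG for 80 min at room temperature; remaining NADPH was read by diaphorase/resazurin fluorescence.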
Akt phos inh – blocks phosphorylation of Akt. Neuro2A IGF-stimulated pAkt S473 HTRF, 20 min; active compounds read low. activity change, % for hits at 50 µM. actives 0.32% (n = 360,000). AID 651550; in the data active = activity change below about -80%; inconclusive = mostly about -51% to -80%; also: % is scaled to controls: 0 for no effect and ±100 for the full control effect
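Neuro2A cells (4,500/well, DMEM with 0.5% FBS) were treated with compound at a single 50 µM final concentration, stimulated with 6 nM IGF for 20 min at 37 °C, and lysed. Phospho-Akt Ser473 was read by HTRF as 665/615 ratio ×10^4.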
GLS inhibitor – blocks human kidney-isoform glutaminase activity. O94925. GLS enzymatic activity, qHTS titration. Potency, µM (highest dose often 45.5 µM), without a hit: top-dose activity change, negative = inhibition, actives largely listed as inhibitors. actives 0.21% (n = 410,000). AID 624170; also: potency is read from the fitted curve at half-maximal effect; % is scaled to controls: 0 for no effect and ±100 for the full control effect
Target sequence (O94925 whole entry, looked up, canonical isoform): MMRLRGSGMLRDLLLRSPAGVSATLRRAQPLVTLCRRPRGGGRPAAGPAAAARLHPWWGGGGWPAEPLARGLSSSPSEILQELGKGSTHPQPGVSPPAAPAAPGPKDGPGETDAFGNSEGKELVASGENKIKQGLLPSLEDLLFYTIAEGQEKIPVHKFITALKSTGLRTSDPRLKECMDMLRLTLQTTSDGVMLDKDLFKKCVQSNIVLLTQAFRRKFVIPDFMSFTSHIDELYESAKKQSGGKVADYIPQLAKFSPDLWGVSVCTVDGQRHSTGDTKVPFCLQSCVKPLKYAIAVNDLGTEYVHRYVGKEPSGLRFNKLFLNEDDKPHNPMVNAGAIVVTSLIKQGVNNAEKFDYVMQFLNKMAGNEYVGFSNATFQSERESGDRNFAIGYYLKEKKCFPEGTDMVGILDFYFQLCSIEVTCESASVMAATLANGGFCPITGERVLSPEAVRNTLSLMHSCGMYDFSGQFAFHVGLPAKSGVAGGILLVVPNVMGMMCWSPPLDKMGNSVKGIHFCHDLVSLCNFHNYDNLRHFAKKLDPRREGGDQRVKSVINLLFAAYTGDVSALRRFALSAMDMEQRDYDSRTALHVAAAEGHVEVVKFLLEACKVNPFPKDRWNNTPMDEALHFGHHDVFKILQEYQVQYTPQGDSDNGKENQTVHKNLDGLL
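Assay buffer: 45 mM KH2PO4 pH 8.2, 0.02% Tween-20. hKGA acts on L-glutamine (1 mM solution added); product glutamate is reported by an oxidase/peroxidase Amplex Red coupling, with fluorescence taken at baseline and 30 min.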
CCT chaperon mod – modulators of cytosolic chaperonin (CCT/TRiC) activity; purified chaperonin ATPase assay, HTRF ADP detection, 30 min; activity change, % (test concentration not listed), hits read low; actives 0.3% (n = 360,000); in the data active = activity change below about -30%; also: % is scaled to controls: 0 for no effect and ±100 for the full control effect
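TRiC (40 or 20 nM final, by batch activity) in 30 mM Tris pH 7.4, 100 mM KCl, 5 mM MgCl2, 1 mM DTT was treated with compound at 76 uM single dose, then 10 uM ATP, 30 min at 37 °C. ADP was read by HTRF Transcreener.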
GRP78 ERSR act – inducers of ER stress response in human glioma cells | U87-MG GRP78 promoter luciferase reporter, 16 h | actives 0.02% (n = 420,000) | Potency, µM, inactives show at the top dose activation, hits mostly activators; also: potency is read from the fitted curve at half-maximal effect; series mostly up to about 76 µM; % of control where 0% means no effect; nearly all actives have a fitted effect of over 35% in size
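ERSR induction read as luciferase luminescence (Bright-Glo, 10 min at room temperature) in stably transfected human U87-MG glioma cells exposed to compounds for 16 h, using GRP78 as sensor.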
An asterisk follows results filed as active; i = inactive; ? = inconclusive; . = not tested or not shown. Unless noted, calls follow the shape of the dose curve; as a rule, active = well fitted curve in the direction sought with a large enough effect; inconclusive = small, poorly fitted or top-dose-only effect, or another doubt; inactive = no such curve, though single readings can be large; an effect the other way counts as inactive or inconclusive.

SMILES	Mm-Cpn inhibitor	mIDH1 inhibitor	Akt phos inh	GLS inhibitor	CCT chaperon mod	GRP78 ERSR act
O=C(O)C1CCCN1S(=O)(=O)c1cc(Cl)ccc1Cl (configuration not stated)	0.0%	2.0%	i	1.9%	-56.0*	-2.0%
CCOC(=O)C1C(=O)CC(C)(O)C(C(=O)OCC)C1c1cccs1 (configuration not stated)	0.6%	1.0%	-108.6%*	3.1%	-0.3	-10.1%
O=[N+]([O-])c1cccc(-c2ccc(SCc3cccnc3)nn2)c1	-1.1%	9.8%	i	3.8%	-76.2*	5.7%
Brc1ccc(-c2nc3ccccc3s2)s1	39.8µM*	0.2%	.	-5.6%	0.3	-1.4%
COc1ccc(/C=N/n2cnnc2SCc2ccccc2)cc1	0.3%	1.4%	-109.9%*	1.6%	1.4	-3.2%
O=C(NCc1ccccn1)C1CC(c2ccc(F)cc2)=NO1 (configuration not stated)	0.1%	3.9%	-111.5%*	-7.0%	-1.2	-1.3%
O=C(c1cccc(N2CCCC2=O)c1)N1CCC(Oc2cccc(CN3CCN(c4ccccn4)CC3)c2)CC1	.	.	.	.	.	-4.5%
O=C(CN1C(=O)CNC1=O)Nc1cccc(C(F)(F)F)c1	0.4%	2.3%	-100.6%*	-3.2%	1.1	1.7%
O=C(CN1C(=O)c2ccccc2C1=O)NCC1Cc2cccc(-c3ncccn3)c2O1 (configuration not stated)	.	.	.	.	.	0.1%
Cc1cccc(CN2CCC(CNC(=O)CCNC(=O)Cn3ccc4ccccc4c3=O)CC2)c1	1.4%	9.0%	i	0.7%	-0.2	-4.9%
CO[C@H]1[C@H](NC(=O)c2ccco2)c2ccccc2C12CCN(Cc1ccc3cccc(F)c3n1)CC2	.	.	.	.	.	-4.0%
Cc1oc(-c2ccccc2NC(=O)c2ccsc2)nc1CN(C)Cc1ccc2c(c1)CCCN2C	.	.	.	.	.	4.1%
CC1(C)Oc2ccc3ccc(=O)oc3c2/C(=C/NNC(N)=S)C1=O	-3.8%	-1.9%	i	11.6%	-0.9	2.4%
O=C(NCC1Cc2cccc(-c3cnccn3)c2O1)c1ccc2c(c1)OCCO2 (configuration not stated)	.	.	.	.	.	0.4%
COc1ccc(S(=O)(=O)Nc2cc(C)c(O)c(S(=O)(=O)c3ccccc3)c2)cc1	0.3%	-0.2%	i	52.8%	-2.0	-3.8%
COC(=O)c1cc(O)cc(OC)c1Oc1cc(C)cc(O)c1C(=O)O	-5.0%	-14.9%	i	11.2µM*	-3.2	2.3%
CN(C(=O)CSc1nncn1-c1ccccc1)c1ccccc1	-4.7%	8.1%	i	?	-2.7	-4.3%
CCOc1ccc(C2C(C#N)=C(N)SC(N)=C2C#N)c(OCC)c1	?	-0.6%	-85.4%*	-10.9%	-10.7	-4.6%
COc1ccc(N(C(=O)Cc2cccs2)C(C(=O)NC2CCCC2)c2ccncc2)cc1OC (configuration not stated)	-6.5%	24.8%	i	1.0%	-0.2	-2.4%
Cc1cc(C)nc(SCCCn2c(=O)[nH]c3ccccc32)n1	1.6%	1.9%	-124.7%*	21.4%	-0.4	-0.9%
O=c1[nH]c(CN2CCN(c3ccccc3O)CC2)nc2ccccc12	-0.5%	-1.0%	-110.2%*	?	-4.0	12.9%
CN(C(=O)CSc1nc(N)nn1-c1ccccc1)c1ccccc1	-1.0%	-3.0%	i	-1.9%	-69.5*	0.7%
